# Results filed as inconclusive are left out. Activity calls are given as the source filed them. The calls were made as follows: active = hit-call score of the fitted dose curve at least 0.9, where 1 is the maximum; inconclusive = response in the unintended direction; inactive = score below 0.9.
# Key:
# [1] = molecular target: human Adrenergic, Beta 1 Receptor (Adrb1), ADRB1 (gene 153) (UniProt P08588); test: NVS_GPCR_hAdrb1: NovaScreen (NVS) G Protein-Coupled Receptor Assay for human Adrenergic, Beta 1 Receptor (Adrb1) (AID 2283258)
# human Adrenergic, Beta 1 Receptor (Adrb1), ADRB1 (gene 153), sequence (P08588 whole entry, looked up): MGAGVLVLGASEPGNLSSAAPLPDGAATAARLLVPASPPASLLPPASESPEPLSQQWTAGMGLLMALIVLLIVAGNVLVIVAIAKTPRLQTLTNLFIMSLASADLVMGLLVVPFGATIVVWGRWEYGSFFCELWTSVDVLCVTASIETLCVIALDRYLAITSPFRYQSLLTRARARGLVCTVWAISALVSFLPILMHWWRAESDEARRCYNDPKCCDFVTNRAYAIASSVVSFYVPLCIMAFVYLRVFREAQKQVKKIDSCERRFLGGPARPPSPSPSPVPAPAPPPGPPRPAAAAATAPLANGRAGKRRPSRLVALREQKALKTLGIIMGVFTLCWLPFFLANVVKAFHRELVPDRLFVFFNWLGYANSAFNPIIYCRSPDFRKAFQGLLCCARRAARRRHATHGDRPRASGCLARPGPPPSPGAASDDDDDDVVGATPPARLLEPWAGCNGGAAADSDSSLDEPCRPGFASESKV
# In short: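 Membranes/protein extracted from human neuroepithelioma cells, radioligand competition binding read by filtration and scintillation 2 h post-dose. Single 25 uM duplicate screen, then concentration-response follow-up; DMSO as negative control.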
# [2] = molecular target: Beta-2 adrenergic receptor (Homo sapiens) (UniProt P07550); test: NVS_GPCR_hAdrb2: NovaScreen (NVS) G Protein-Coupled Receptor Assay for human Adrenergic, Beta 2 Receptor (Adrb2) (AID 2283261)
# Beta-2 adrenergic receptor (Homo sapiens), sequence (P07550 whole entry, looked up): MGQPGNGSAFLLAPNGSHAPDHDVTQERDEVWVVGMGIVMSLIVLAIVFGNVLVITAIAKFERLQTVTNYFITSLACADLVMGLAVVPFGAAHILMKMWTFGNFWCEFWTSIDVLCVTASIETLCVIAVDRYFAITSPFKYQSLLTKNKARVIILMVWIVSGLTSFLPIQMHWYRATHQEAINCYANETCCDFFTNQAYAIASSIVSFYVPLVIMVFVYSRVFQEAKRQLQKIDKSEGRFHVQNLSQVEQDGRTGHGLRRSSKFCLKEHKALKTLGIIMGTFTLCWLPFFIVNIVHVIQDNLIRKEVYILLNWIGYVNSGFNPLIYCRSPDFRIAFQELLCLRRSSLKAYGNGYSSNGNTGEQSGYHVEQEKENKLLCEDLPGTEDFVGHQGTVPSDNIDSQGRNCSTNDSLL
# In short: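 Compounds screened in duplicate at 25 uM, then actives in concentration series. Human beta-2 receptor from CHO material, cell-free; radioligand displacement after 1 h measured by filtration and scintillation against DMSO baseline.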
# [3] = molecular target: human Dopamine Receptor D4.4 (DRD4.4), DRD4 (gene 1815) (UniProt P21917); test: NVS_GPCR_hDRD4.4: NovaScreen (NVS) G Protein-Coupled Receptor Assay for human Dopamine Receptor D4.4 (DRD4.4) (AID 2283264)
# human Dopamine Receptor D4.4 (DRD4.4), DRD4 (gene 1815), sequence (P21917 whole entry, looked up): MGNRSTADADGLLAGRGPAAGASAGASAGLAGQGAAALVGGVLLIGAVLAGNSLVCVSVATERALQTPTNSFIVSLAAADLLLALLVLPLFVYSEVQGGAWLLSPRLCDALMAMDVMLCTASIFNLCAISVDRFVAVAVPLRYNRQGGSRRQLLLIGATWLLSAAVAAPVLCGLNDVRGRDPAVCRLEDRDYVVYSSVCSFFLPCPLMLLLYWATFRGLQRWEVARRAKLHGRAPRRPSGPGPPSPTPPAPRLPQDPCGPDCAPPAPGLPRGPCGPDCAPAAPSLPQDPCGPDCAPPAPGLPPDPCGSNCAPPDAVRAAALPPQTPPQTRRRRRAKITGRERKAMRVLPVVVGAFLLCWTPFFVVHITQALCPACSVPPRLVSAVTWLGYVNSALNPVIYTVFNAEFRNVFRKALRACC
# In short: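 Filter-binding assay with a tritiated or iodinated ligand, cell-free receptor prepared from CHO, 1 hour. Loss of bound radioactivity versus DMSO; single 25 uM duplicate screen, then concentration-response for actives.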
# [4] = molecular target: human Adrenergic, Beta 3 Receptor (Adrb3), ADRB3 (gene 155) (UniProt P13945); test: NVS_GPCR_hAdrb3: NovaScreen (NVS) G Protein-Coupled Receptor Assay for human Adrenergic, Beta 3 Receptor (Adrb3) (AID 2283262)
# human Adrenergic, Beta 3 Receptor (Adrb3), ADRB3 (gene 155), sequence (P13945 whole entry, looked up): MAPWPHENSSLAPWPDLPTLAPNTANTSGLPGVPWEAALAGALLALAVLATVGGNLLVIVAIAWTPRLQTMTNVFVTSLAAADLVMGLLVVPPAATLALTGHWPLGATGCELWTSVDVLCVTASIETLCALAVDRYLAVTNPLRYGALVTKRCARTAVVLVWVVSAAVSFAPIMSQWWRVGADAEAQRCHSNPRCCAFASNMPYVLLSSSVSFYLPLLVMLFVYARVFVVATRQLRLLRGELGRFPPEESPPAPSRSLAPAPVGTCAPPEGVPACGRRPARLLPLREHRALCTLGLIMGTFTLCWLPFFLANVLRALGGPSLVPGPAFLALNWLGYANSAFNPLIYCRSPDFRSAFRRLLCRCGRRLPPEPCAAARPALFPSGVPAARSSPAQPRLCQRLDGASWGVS
# In short: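 A cell-free filter binding assay read by scintillation counting, with displacement of a specific radioligand measured after 1 hour. The receptor source was SK-N-MC extracts (cells pretreated with isoproterenol and 8-bromo-cAMP). Compounds were first tested at 25 uM in duplicate and then in concentration series.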
# [5] = molecular target: human Histamine 1 Receptor (H1), HRH1 (gene 3269) (UniProt P35367); test: NVS_GPCR_hH1: NovaScreen (NVS) G Protein-Coupled Receptor Assay for human Histamine 1 Receptor (H1) (AID 2283268)
# human Histamine 1 Receptor (H1), HRH1 (gene 3269), sequence (P35367 whole entry, looked up): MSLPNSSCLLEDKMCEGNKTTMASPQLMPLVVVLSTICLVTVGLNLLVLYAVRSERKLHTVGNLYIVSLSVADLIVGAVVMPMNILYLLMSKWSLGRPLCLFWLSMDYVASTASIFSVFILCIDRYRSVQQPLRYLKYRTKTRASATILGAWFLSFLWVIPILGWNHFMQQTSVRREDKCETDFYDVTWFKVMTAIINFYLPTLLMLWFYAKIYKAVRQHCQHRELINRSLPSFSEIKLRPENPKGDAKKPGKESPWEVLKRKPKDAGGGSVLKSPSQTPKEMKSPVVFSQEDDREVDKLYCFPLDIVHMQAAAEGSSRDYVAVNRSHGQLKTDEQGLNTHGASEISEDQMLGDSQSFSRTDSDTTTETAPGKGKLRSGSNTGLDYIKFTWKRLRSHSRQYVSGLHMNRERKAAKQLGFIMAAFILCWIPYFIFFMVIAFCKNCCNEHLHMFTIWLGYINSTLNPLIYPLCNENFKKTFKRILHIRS
# In short: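 Filter-based scintillation detection of radioligand binding to human H1, 1 h incubation; chemicals screened in duplicate at 25 uM, then concentration-response; signal loss relative to DMSO taken as activity.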
# [6] = molecular target: human Endothelin Receptor Type B (ETB), EDNRB (gene 1910) (UniProt P24530); test: NVS_GPCR_hETB: NovaScreen (NVS) G Protein-Coupled Receptor Assay for human Endothelin Receptor Type B (ETB) (AID 2283267)
# human Endothelin Receptor Type B (ETB), EDNRB (gene 1910), sequence (P24530 whole entry, looked up): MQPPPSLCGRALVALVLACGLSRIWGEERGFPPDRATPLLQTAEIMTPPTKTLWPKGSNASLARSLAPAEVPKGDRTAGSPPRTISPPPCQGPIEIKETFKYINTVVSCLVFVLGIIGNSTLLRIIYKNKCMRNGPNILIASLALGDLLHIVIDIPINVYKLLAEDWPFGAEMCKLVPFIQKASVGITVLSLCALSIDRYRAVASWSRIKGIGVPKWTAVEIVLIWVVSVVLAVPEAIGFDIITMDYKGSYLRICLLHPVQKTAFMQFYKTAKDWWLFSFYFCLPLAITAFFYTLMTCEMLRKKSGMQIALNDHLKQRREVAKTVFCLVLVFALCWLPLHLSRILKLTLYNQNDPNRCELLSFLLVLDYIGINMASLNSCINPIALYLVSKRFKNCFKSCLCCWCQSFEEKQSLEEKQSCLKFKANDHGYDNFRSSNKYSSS
# In short: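 Filter-based scintillation readout of radioligand displacement, 4 h, using membranes from human astrocytoma cells. Actives from a 25 uM duplicate screen were retested in concentration-response (top 50 uM) relative to DMSO baseline.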
structure (smiles),measurement,setting,value
CC[C@H](C)[C@H]1O[C@]2(C=C[C@@H]1C)C[C@@H]1C[C@@H](C/C=C(\C)[C@@H](O[C@H]3C[C@H](OC)[C@@H](O[C@H]4C[C@H](OC)[C@@H](NC)[C@H](C)O4)[C@H](C)O3)[C@@H](C)/C=C/C=C3\CO[C@@H]4[C@H](O)C(C)=C[C@@H](C(=O)O1)[C@]34O)O2,AC50,[1],9.83 µM (active)
same,AC50,[2],18.1 µM (active)
same,AC50,[3],16.2 µM (active)
CCOP(=O)(SC(C)CC)N1CCSC1=O (centres undefined),outcome,[4],inactive
same,outcome,[5],inactive
CON=C(C(=O)OC)c1ccccc1CON=C(C)c1cccc(C(F)(F)F)c1,outcome,[4],inactive
Cc1cc(C2CC2)nc(Nc2ccccc2)n1,AC50,[3],12.3 µM (active)
CNC(=O)Oc1cccc2c1OC(C)(C)O2,outcome,[6],inactive
CN(C)C(=O)Nc1cccc(C(F)(F)F)c1,outcome,[5],inactive
